Measurements from PubChem BioAssay AID651704 (Broad Institute, 2012).
The campaign covered roughly 350,000 compounds. About 1,600 (0.46%) were called active. The sample as a whole holds a higher share of actives than the screen did. A number with no mark means an inactive call.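 The calls were made as follows: active = every replicate reaching a set inhibition limit, whatever the replicate mean (cut at about 25% in these data); inconclusive = mean inhibition reaches that limit but some replicates miss it; inactive = the rest.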

Molecular target: Protein AF-9 (Homo sapiens) (UniProt P42568)
Assay: MLL-AF4/AF9 protein interaction blockers – biochemical, AlphaScreen, biotin-AF4 peptide, FLAG-AF9, single point, primary screen (AID 651704);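 also: 0% = plate neutral control median and 100% = total signal loss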
Conditions: biotin-AF4 peptide binding to FLAG-AF9, at 10 µM, hits give high values

Sequence of Protein AF-9 (Homo sapiens) (P42568 whole entry, looked up): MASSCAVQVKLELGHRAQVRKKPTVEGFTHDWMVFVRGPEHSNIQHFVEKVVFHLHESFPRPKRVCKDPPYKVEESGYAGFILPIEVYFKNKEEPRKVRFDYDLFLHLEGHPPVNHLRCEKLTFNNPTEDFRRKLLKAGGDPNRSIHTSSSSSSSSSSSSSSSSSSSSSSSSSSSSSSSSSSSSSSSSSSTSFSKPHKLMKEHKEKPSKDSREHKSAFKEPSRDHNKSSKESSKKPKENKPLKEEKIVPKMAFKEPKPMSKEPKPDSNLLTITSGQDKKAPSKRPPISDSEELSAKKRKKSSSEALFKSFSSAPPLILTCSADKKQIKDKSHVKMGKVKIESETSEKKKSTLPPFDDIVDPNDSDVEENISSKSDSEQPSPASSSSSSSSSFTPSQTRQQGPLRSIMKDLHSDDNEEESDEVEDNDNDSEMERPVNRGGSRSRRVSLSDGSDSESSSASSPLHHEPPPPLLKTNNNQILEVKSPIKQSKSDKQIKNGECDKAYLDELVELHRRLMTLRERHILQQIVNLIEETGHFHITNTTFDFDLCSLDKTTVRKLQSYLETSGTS

| SMILES | inhibition |
| --- | --- |
| O=C(Cc1cccnc1)N1CC(=O)N2[C@@H](CO)[C@@H](c3ccc(C#CC4CCCC4)cc3)[C@@H]2C1 | 0.34% |
| C[C@@H]1CN([C@@H](C)CO)C(=O)c2cc(-c3ccc(F)cc3)cnc2O[C@@H]1CN(C)Cc1ccc(C(=O)O)cc1 | -2.45% |
| C[C@@H]1CCCCO[C@H](CN(C)C(=O)Nc2ccc(C(F)(F)F)cc2)[C@@H](C)CN([C@@H](C)CO)C(=O)c2cc(NS(=O)(=O)c3cccs3)ccc2O1 | 2.48% |
| Cc1ccc2cc(C)c(N3CCN(c4ccc(F)cc4)CC3)nc2c1 | -1.83% |
| CCC(=O)Nc1ccc2c(c1)C(=O)N(C)[C@@H]1CC[C@@H](CC(=O)NCCN3CCCCC3)O[C@@H]1CO2 | 0.544% |
| CCOc1cc(N2CCOCC2)c(OCC)cc1NC(=O)c1ccc(C)s1 | 13.4% |
| Cn1cnc(CCNC(=O)C[C@H]2CC[C@H]3[C@@H](COC[C@@H](O)CN3C(=O)Nc3ccc(C(F)(F)F)cc3)O2)c1 | 4.5% |
| COc1ccc(C(=O)C2CCCN(Cc3ccc4nonc4c3)C2)c(C)c1 (stereo unspecified) | 29.4% (active) |
| O=C(Nc1nnc(SCc2ccccc2Cl)s1)c1cccc([N+](=O)[O-])c1 | 48% (active) |
| COc1ccc(S(=O)(=O)NC[C@@H]2CC[C@@H]3[C@@H](CN3Cc3cc(F)ccc3F)O2)cc1 | 17.9% |
| CC(C)NC(=O)Nc1ccc2c(c1)C(=O)N([C@@H](C)CO)C[C@H](C)[C@H](CN(C)C(=O)NC1CCCCC1)OCCCC[C@@H](C)O2 | -3.2% |
| COC(=O)c1c(C)oc(C)c1S(=O)(=O)Nc1ccc(C(C)C)cc1 | 0.192% |
| COc1ccc2c3c([nH]c2c1)[C@H](CO)N(Cc1cccc(F)c1)CC31CCN(CC2CC2)CC1 | 35.1% (active) |
| CCC(=O)N1CC2(C1)CN(Cc1cc(F)ccc1F)[C@@H](CO)c1[nH]c3cc(OC)ccc3c12 | -4.95% |
| CN1C(=O)c2cc(NC(=O)C3CCCC3)ccc2OC[C@@H]2O[C@@H](CC(=O)NCCc3ccncc3)CC[C@@H]21 | 1.93% |
| CCC(=O)N1C[C@@H](C)[C@H](OC)CN(C)C(=O)c2cc(NC(=O)NC3CCCC3)ccc2OC[C@H]1C | -2.77% |
| Cc1cc2oc3ccc(NCCC4CCCN4C)cc3c(=O)c2cc1C (stereo unspecified) | 27.8% (active) |
| Cc1ccc(S(=O)(=O)N2C[C@@H](O)COC[C@@H]3O[C@H](CC(=O)NCCCN(C)C)CC[C@H]32)cc1 | -2.12% |
| O=[N+]([O-])c1ccccc1NCc1ccccc1Cl | -5.33% |
| C[C@@H]1CN([C@H](C)CO)C(=O)c2c(c3ccccc3n2C)-c2ccccc2CO[C@@H]1CN(C)Cc1ccc(F)cc1 | 0.52% |
| COc1ccc2c3c(n(C)c2c1)[C@@H](CO)N(C(=O)CN1CCOCC1)CC31CN(C(=O)CC2CC2)C1 | 0.071% |
